Reference: PubChem BioAssay (EPA / NIEHS)
Results filed as inconclusive are left out. Activity calls are given as the source filed them. Rule for the calls, unless noted: active = hit-call score of the fitted dose curve at least 0.9, where 1 is the maximum; inconclusive = response in the unintended direction; inactive = score below 0.9.

Key:
[1] = target: Bile acid receptor (Homo sapiens) (UniProt Q96RI1); experiment: ATG_FXR_TRANS: Attagene TRANS-FACTORIAL HepG2 Assay for Farnesoid X Receptor (FXR) (AID 2282979); settings: HepG2 Attagene TRANS FXR-GAL4 reporter transcription;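 note: hits raise reporter mRNA above DMSO so AC50 marks FXR activation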
Outline: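 Transient transfection of HepG2 with multiplexed GAL4-UAS reporter units; exogenous FXR-GAL4 chimera. Dose 24 h → TriZol RNA → oligo(dT) RT → PCR, 6-FAM primer extension, HpaI cut → CE. Gain vs DMSO.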

[2] = target: Oxysterols receptor LXR-alpha (Homo sapiens) (UniProt Q13133); experiment: ATG_LXRa_TRANS: Attagene TRANS-FACTORIAL HepG2 Assay for human Liver X Receptor alpha (LXRa) (AID 2282980); settings: HepG2 Attagene TRANS reporter, LXRa transactivation
Outline: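 Transfect HepG2 with GAL4-UAS multiplex reporter constructs (TRANS format, chimeric receptor-GAL4); treat 24 h; extract RNA, reverse-transcribe, PCR-amplify, FAM-label, HpaI-digest; resolve fragments by capillary electrophoresis. Upward response vs DMSO.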

[3] = target: Nuclear receptor subfamily 4 group A member 2 (Homo sapiens) (UniProt P43354); experiment: ATG_NURR1_TRANS: Attagene TRANS-FACTORIAL HepG2 Assay for human Nuclear Receptor Related Protein 1 (NURR1) (AID 2282985); settings: HepG2 Attagene TRANS reporter, mRNA readout
Outline: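 Read-out: reporter mRNA induction by RT-PCR plus capillary electrophoresis with fluorescence detection, after 24 h dosing of transfected HepG2 cells. Exogenous NR-Gal4 chimera activity drives GAL4-UAS reporter; activity fitted upward versus DMSO.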

[4] = target: Transcriptional activator Myb (Homo sapiens) (UniProt P10242); experiment: ATG_Myb_CIS: Attagene CIS-FACTORIAL HepG2 Assay for human Myeloblastosis (Myb) Proto-Oncogene Transcription Factor (AID 2282986; active = hit-call score of the fitted dose curve at least 0.9, where 1 is the maximum; inactive = score below 0.9); settings: HepG2 Attagene CIS-FACTORIAL Myb reporter transcription; actives raise or lower the signal
Outline: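 Reporter mRNA is quantified by RT-PCR and capillary electrophoresis 24 h after dosing HepG2 cells transfected with cis-regulated reporter units, which track endogenous transcription factor activity. Gain and loss of signal are fitted versus DMSO baseline.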

[5] = target: Nuclear respiratory factor 1 (Homo sapiens) (UniProt Q16656); experiment: ATG_NRF1_CIS: Attagene CIS-FACTORIAL HepG2 Assay for human Nuclear Respiratory Factor 1 (NRF1) Orphan Gene (AID 2282987; active = hit-call score of the fitted dose curve at least 0.9, where 1 is the maximum; inactive = score below 0.9); settings: HepG2 NRF1 cis-element reporter, Attagene multiplex; actives raise or lower the signal
Outline: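 Endogenous NRF1-driven reporter transcription in transfected HepG2 cells after 24 h treatment. Readout: RT-PCR products, 6-FAM labelled and resolved by capillary electrophoresis; changes fitted both directions relative to DMSO.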

[6] = target: Hepatocyte nuclear factor 4-alpha (Homo sapiens) (UniProt P41235); experiment: ATG_HNF4a_TRANS: Attagene TRANS-FACTORIAL HepG2 Assay for human Hepatocyte Nuclear Factor 4 alpha (HNF4a) (AID 2282982); settings: HepG2 HNF4a transactivation reporter, mRNA readout
Outline: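 Transient MRTU transfection of HepG2, 24 h dosing. Readout: reporter mRNA via RT-PCR + capillary electrophoresis, fluorescence; activity fit upward relative to DMSO control.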

[7] = ATG_M_32_TRANS: Attagene TRANS-FACTORIAL HepG2 Assay for M32 Transcription Factor (Internal Marker) (AID 2282984); settings: HepG2 Attagene TRANS M32 internal marker reporter;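 note: transcript level of a background control reporter unit measured by RT-PCR and capillary electrophoresis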
Outline: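 Read-out: fluorescent reporter cDNA fragments resolved by capillary electrophoresis after RT-PCR of total RNA. Transfected HepG2 cells were exposed to chemical for 24 h. Activity scored in the positive direction relative to DMSO.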

[8] = target: Oxysterols receptor LXR-beta (Homo sapiens) (UniProt P55055); experiment: ATG_LXRb_TRANS: Attagene TRANS-FACTORIAL HepG2 Assay for human Liver X Receptor beta (LXRb) (AID 2282981); settings: HepG2 Attagene TRANS GAL4-LXRb reporter, mRNA
Outline: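 Readout: fluorescent reporter mRNA fragments resolved by capillary electrophoresis after RT-PCR. System: transiently transfected human HepG2, exogenous LXRb-Gal4 chimera driving GAL4-UAS reporter, 24 h dosing. Activity fitted upward against DMSO baseline.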

[9] = ATG_M_06_TRANS: Attagene TRANS-FACTORIAL HepG2 Assay for M06 Transcription Factor (Internal Marker) (AID 2282983); settings: HepG2 Attagene TRANS M06 internal marker reporter;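 for AC50: potency for rise in reporter mRNA above DMSO baseline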
Outline: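 Background control endpoint: reporter mRNA from transiently transfected HepG2 after 24 h dosing, detected by RT-PCR with capillary electrophoresis fluorescence. Analysed for gain versus DMSO.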

Measured: AC50

Sequence of Bile acid receptor (Homo sapiens) (Q96RI1 whole entry, looked up, the tested form may be a part): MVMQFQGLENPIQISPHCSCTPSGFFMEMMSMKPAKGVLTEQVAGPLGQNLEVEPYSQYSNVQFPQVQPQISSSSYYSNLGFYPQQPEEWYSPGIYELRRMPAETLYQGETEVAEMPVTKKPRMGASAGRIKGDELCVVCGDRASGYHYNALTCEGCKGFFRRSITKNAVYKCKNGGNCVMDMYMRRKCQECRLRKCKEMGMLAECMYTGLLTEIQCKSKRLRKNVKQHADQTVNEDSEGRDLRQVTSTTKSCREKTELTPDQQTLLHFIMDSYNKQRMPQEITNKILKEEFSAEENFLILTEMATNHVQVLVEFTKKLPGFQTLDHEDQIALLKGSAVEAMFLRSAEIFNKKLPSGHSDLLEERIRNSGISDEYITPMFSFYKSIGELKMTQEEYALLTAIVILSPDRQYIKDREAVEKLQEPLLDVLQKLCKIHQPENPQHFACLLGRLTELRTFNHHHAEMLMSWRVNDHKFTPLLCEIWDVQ
Sequence of Oxysterols receptor LXR-alpha (Homo sapiens) (Q13133 whole entry, looked up, the tested form may be a part): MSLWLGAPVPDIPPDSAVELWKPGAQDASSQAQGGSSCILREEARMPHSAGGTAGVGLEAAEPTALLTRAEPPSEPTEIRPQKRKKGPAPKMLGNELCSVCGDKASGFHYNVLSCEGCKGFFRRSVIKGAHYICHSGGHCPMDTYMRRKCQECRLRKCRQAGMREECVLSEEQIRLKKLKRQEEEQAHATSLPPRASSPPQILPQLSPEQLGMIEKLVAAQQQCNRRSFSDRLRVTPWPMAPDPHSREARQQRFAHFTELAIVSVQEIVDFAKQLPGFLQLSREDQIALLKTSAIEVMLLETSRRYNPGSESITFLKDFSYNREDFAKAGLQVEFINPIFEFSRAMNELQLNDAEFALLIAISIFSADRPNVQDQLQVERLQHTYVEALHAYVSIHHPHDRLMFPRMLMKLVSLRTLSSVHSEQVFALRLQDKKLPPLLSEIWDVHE
Sequence of Oxysterols receptor LXR-beta (Homo sapiens) (P55055 whole entry, looked up, the tested form may be a part): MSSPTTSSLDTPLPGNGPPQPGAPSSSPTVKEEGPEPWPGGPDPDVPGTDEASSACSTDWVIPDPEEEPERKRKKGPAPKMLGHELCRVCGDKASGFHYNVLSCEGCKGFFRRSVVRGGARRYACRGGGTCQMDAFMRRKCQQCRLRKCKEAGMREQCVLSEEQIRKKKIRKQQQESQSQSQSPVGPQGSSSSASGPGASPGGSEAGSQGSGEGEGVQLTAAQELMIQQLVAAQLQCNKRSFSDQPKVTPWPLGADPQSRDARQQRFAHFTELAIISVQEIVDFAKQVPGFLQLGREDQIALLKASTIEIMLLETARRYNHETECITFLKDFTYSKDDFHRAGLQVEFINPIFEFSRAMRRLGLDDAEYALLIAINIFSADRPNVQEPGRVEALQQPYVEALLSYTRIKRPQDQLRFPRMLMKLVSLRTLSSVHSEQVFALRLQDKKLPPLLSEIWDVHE
Sequence of Hepatocyte nuclear factor 4-alpha (Homo sapiens) (P41235 whole entry, looked up): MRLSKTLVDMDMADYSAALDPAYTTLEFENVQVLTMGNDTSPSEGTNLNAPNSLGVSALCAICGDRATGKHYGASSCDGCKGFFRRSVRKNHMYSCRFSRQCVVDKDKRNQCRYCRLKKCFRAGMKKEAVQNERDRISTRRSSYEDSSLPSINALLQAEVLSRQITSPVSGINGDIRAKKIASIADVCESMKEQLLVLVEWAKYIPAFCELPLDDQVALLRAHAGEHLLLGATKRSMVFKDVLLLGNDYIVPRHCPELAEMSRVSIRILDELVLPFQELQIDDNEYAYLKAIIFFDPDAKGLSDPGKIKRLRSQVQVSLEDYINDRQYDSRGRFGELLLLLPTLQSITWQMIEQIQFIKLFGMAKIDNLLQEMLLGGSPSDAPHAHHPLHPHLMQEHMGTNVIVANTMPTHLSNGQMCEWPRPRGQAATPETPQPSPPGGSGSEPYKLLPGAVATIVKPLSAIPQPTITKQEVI
Sequence of Transcriptional activator Myb (Homo sapiens) (P10242 whole entry, looked up): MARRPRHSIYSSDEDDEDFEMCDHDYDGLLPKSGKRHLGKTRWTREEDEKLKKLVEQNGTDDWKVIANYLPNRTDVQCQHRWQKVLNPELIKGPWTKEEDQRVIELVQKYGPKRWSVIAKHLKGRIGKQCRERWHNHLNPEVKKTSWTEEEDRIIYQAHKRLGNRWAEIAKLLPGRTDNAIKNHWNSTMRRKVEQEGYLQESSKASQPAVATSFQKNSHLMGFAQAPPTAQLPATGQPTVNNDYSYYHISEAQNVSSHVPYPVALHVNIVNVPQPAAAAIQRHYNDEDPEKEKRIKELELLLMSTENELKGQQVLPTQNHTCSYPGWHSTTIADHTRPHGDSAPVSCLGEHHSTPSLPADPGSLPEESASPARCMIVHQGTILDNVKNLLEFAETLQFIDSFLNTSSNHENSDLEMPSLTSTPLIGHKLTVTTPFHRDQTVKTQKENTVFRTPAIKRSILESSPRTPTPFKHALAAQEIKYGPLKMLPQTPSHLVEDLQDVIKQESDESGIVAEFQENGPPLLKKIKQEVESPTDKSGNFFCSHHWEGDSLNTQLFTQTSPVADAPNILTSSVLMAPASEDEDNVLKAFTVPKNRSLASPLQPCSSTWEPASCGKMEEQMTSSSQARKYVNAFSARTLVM
Sequence of Nuclear receptor subfamily 4 group A member 2 (Homo sapiens) (P43354 whole entry, looked up, the tested form may be a part): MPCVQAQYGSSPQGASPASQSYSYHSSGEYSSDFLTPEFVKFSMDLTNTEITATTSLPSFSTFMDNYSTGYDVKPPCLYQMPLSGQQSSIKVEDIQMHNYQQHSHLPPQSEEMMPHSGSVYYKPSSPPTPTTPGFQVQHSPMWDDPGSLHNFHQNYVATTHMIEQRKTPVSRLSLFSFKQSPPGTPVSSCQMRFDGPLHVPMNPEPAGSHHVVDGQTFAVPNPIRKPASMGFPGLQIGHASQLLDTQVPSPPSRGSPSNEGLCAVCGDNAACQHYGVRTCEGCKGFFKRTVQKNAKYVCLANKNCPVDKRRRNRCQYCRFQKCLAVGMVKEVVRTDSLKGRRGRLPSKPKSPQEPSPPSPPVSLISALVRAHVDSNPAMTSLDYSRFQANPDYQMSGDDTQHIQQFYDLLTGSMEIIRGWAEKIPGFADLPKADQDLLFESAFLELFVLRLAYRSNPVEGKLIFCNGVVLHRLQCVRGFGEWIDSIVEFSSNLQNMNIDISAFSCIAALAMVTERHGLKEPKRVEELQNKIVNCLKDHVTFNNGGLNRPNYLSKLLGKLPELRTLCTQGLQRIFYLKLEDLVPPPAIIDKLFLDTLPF
Sequence of Nuclear respiratory factor 1 (Homo sapiens) (Q16656 whole entry, looked up): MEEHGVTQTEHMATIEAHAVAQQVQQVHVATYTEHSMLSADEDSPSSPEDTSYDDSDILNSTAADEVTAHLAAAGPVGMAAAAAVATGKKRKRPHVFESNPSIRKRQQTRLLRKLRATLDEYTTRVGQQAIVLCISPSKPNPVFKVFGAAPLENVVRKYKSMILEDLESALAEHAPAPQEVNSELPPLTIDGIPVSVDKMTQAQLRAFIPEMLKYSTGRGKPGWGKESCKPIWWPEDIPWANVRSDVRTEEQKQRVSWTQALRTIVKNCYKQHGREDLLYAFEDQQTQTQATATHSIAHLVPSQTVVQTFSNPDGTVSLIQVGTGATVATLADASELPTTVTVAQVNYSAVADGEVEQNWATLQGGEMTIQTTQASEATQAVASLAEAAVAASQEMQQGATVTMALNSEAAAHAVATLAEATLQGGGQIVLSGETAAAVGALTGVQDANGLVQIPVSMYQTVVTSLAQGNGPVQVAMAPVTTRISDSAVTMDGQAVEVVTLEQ

Cc1ccc(C)o1
inactive: [1] | [2] | [3] | [4] | [5]

CC=Cc1ccc(OC)c(OC)c1
not listed: [8] | [9]
inactive: all other assays above

CCC1(C)NC(=O)NC1=O (stereo unspecified)
inactive: [1] | [8] | [4] | [5]

CCCC1O[C@@H]2C[C@H]3[C@@H]4CCC5=CC(=O)C=C[C@]5(C)[C@H]4[C@@H](O)C[C@]3(C)[C@]2(C(=O)CO)O1 (stereo partly specified)
inactive: [1] | [9] | [4] | [5]

CCN(CC)C(=O)N(CC)CC
inactive: [1] | [9] | [7] | [4] | [5]

CC/C=C\CC/C=C/CO
not listed: [6]
inactive: all other assays above

COc1cc([C@@H]2c3cc4c(cc3[C@@H](O[C@@H]3O[C@@H]5CO[C@@H](C)O[C@H]5[C@H](O)[C@H]3O)[C@H]3COC(=O)[C@H]23)OCO4)cc(OC)c1O
inactive: [1] | [6] | [9] | [4] | [5]

O=C(O)c1ccc(O)cc1
not listed: [8]
inactive: all other assays above

O=C1OC(=O)c2c(Cl)c(Cl)c(Cl)c(Cl)c21
not listed: [2] | [7] | [9]
inactive: all other assays above

CC(=O)O[C@@H]1CC2CCC1(C)C2(C)C (stereo partly specified)
not listed: [2] | [9]
inactive: all other assays above

OCc1cccc(Oc2ccccc2)c1
not listed: [3] | [9]
inactive: all other assays above

CC(=O)CC(=O)Nc1ccc(C)cc1C
not listed: [2] | [3]
inactive: all other assays above

C=Cc1ccc(C(C)(C)C)cc1
inactive: [1] | [3] | [4] | [5]

Nc1c(S(=O)(=O)O)cc(Br)c2c1C(=O)c1ccccc1C2=O
not listed: [1] | [6]
inactive: all other assays above

CC1(C)COCN1
inactive: [2] | [8] | [6] | [4] | [5]

O=C(Nc1ccc2c(O)c(N=Nc3ccc(N=Nc4ccc(S(=O)(=O)O)cc4)cc3)c(S(=O)(=O)O)cc2c1)c1ccccc1
not listed: [1] | [6] | [9]
inactive: all other assays above

Nc1c(Cl)cc(Cl)cc1[N+](=O)[O-]
not listed: [1] | [3] | [9]
inactive: all other assays above

CN(C)CCOC(C)(c1ccccc1)c1ccccn1 (stereo unspecified)
inactive: [2] | [8] | [7] | [4] | [5]

C=C(C#N)C(=O)OCC
not listed: [1] | [3] | [6]
inactive: all other assays above

CC(C)=CCCC(C)CC(=O)O (stereo unspecified)
not listed: [1] | [7]
inactive: all other assays above

O=C1c2ccccc2C(=O)c2c(O)ccc(O)c21
not listed: [1] | [3]
inactive: all other assays above

CC(C)C(OC(=O)c1ccccc1)C(C)(C)COC(=O)c1ccccc1 (stereo unspecified)
inactive: [3] | [4] | [5]
active: [1] 20 µM

CCCCCCCCCCCCCCCC(=O)OC/C=C(C)/C=C/C=C(C)/C=C/C1=C(C)CCCC1(C)C
inactive: [2] | [8] | [4] | [5]

C=CC(=O)OCCCC
inactive: [2] | [8] | [4] | [5]

CCC(=O)OCCOc1ccccc1
not listed: [1] | [6] | [7]
inactive: all other assays above

CC/C=C\CCOC(=O)CC
inactive: [1] | [3] | [4] | [5]

OCCc1ccccc1
not listed: [1] | [7]
inactive: all other assays above

C=C(C)C(=O)OCCOC1CC2CC1C1C=CCC21 (stereo unspecified)
not listed: [1] | [3] | [8]
inactive: all other assays above

CC(=O)OCCCc1ccccc1
inactive: [2] | [8] | [7] | [4] | [5]

CCCCC(CC)C(=O)OC(C)C (stereo unspecified)
not listed: [1] | [6] | [7]
inactive: all other assays above

CC(=O)C(C)O (stereo unspecified)
not listed: [1] | [7]
inactive: all other assays above

O=c1c(O)c(-c2ccc(O)cc2)oc2cc(O)cc(O)c12
not listed: [1]
inactive: all other assays above

CCN(CCN)c1cccc(C)c1
not listed: [1] | [3] | [8]
inactive: all other assays above

CN(c1nccc(=O)[nH]1)C1CCN(c2nc3ccccc3n2Cc2ccc(F)cc2)CC1
not listed: [1] | [3] | [6]
inactive: all other assays above

COC(=O)C=C(C)CCC=C(C)C
not listed: [1] | [3] | [8]
inactive: all other assays above

CCCCCCCCCCCCCCN(CCO)CCO
active: [9] 162 µM
not listed: [1] | [7]
inactive: all other assays above

O=CN1CCOCC1
not listed: [1] | [3]
inactive: all other assays above

OC[C@H]1O[C@@H](Oc2ccc(O)cc2)[C@H](O)[C@@H](O)[C@@H]1O
not listed: [1] | [3] | [7]
inactive: all other assays above

C1CCCCC1
not listed: [1] | [9]
inactive: all other assays above

[O-]n1ccccc1=S.[O-]n1ccccc1=S.[Zn+2]
not listed: [1] | [3] | [8]
inactive: all other assays above

C#CC(C)(O)CC(C)C (stereo unspecified)
inactive: [2] | [8] | [6] | [4] | [5]

CCCCCCCC(=O)OCCCCCC
not listed: [1] | [8]
inactive: all other assays above

O=C(O)COCC(=O)O
not listed: [1] | [3] | [7]
inactive: all other assays above

C=CCCCCCCCCCC
not listed: [1] | [9]
inactive: all other assays above

CCCCCCOC(=O)CCC
inactive: [2] | [8] | [9] | [4] | [5]

C#CC(C)N(C)C(=O)Nc1ccc(Cl)cc1 (stereo unspecified)
not listed: [1] | [7]
inactive: all other assays above

ON=C1CCCCC1
inactive: [2] | [8] | [9] | [4] | [5]

Nc1ccc2c(O)cc(S(=O)(=O)O)cc2c1
not listed: [1] | [7] | [8]
inactive: all other assays above

CCCCCCC(=O)c1ccccc1
inactive: [1] | [4] | [5]

NC1CCCCC1N (stereo unspecified)
not listed: [1] | [6]
inactive: all other assays above

CCN(CCC#N)c1ccc(N=Nc2ccc([N+](=O)[O-])cc2)cc1
inactive: [1] | [4] | [5]

CC(C)OCCO
inactive: [9] | [3] | [4] | [5]

O=Cc1ccccc1S(=O)(=O)O
inactive: [9] | [3] | [4] | [5]

CCCC(C)=O
inactive: [6] | [9] | [4] | [5]

CC1(C)O[C@@H]2[C@@H](CO[C@@]3(COS(N)(=O)=O)OC(C)(C)O[C@@H]23)O1
inactive: [6] | [9] | [4] | [5]

COc1ccc(CCN2CCC(Nc3nc4ccccc4n3Cc3ccc(F)cc3)CC2)cc1
inactive: [7] | [3] | [4] | [5]

CC(C)CCOC(=O)c1ccccc1
inactive: [7] | [4] | [5]

OCC(O)c1ccccc1 (stereo unspecified)
inactive: [3] | [4] | [5]

C=C[Si]1(C)O[Si](C)(C=C)O[Si](C)(C=C)O[Si](C)(C=C)O1 (stereo unspecified)
inactive: [4] | [5]

CCCCCC(=O)CC
inactive: [6] | [9] | [4] | [5]
